Screening results: PubChem BioAssay, National Center for Advancing Translational Sciences (NCATS)
HT1080 IDH1KD tx – HT-1080 IDH1 knockdown cell toxicity (counter line); HT-1080 IDH1 knockdown viability, ATP luminescence, 48 h; Potency, µM (highest dose often 46.1 µM), for the others: at the top dose activity, negative = toxicity, hits mostly cytotoxic; 2% of 360,000 active;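 further: potency means the concentration at half of the fitted maximal effect; 0% = DMSO wells and -100% = cell-free medium wells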
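After a 2 h attachment period, IDH1KD HT-1080 cells took pin-transferred compound for 48 h at 37 °C; ATP-based luminescence after 10 min room-temperature reagent incubation reported viability.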
12-LOX inh – inhibitors of human 12S-lipoxygenase ALOX12; P18054; purified 12hLO, xylenol orange hydroperoxide absorbance; Potency, µM (top dose mostly 108 µM), for inactives: at the top dose activity change, negative = inhibition, hits mostly inhibitors; 1.1% of 580,000 active; AID 1671190; further: potency means the concentration at half of the fitted maximal effect
Target sequence (P18054 whole entry, looked up): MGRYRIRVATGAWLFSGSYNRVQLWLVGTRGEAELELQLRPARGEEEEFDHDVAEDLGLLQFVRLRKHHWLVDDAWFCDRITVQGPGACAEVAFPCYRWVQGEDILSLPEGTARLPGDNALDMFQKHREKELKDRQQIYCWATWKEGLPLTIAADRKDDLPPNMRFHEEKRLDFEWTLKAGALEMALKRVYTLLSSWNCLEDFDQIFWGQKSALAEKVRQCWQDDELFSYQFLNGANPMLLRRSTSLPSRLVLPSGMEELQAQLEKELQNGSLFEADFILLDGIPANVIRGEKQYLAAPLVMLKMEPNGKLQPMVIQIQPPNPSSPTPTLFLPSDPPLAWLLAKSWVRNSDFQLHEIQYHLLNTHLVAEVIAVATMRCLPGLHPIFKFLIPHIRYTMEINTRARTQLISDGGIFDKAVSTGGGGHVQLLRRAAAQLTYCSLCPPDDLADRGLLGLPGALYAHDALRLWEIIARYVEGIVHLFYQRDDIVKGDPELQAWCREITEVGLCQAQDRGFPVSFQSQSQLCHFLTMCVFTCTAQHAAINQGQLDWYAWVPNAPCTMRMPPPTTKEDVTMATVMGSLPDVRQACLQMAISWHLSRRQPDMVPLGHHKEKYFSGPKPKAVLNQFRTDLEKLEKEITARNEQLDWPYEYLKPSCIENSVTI
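Purified human 12hLO (150 nM final) in 25 mM Hepes, 0.01% Triton X-100, pH 7.0 was preincubated 15 min at room temperature with compound. Then 40 uM arachidonic acid was added, 30 min. Hydroperoxide was read by Fe-XO absorbance ratio 573/405 nm.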
HT1080-NT tox – kills 2HG-producing HT-1080-NT fibrosarcoma cells; Potency, µM (top dose mostly 46.1 µM), without a hit: at the highest dose activity, negative = less viability, most hits filed as cytotoxic; 1.6% of 360,000 active; HT-1080-NT fibrosarcoma viability, CellTiter-Glo ATP luminescence, 48 h;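 further: NT is the 2HG producing partner of a matched IDH1 knockdown line; potency means the concentration at half of the fitted maximal effect; 0% = DMSO-treated cells and -100% = media-only wells without cells; nearly all actives have a fitted effect of over 55% in size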
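Compounds were tested in concentration-response format on HT-1080-NT cells for 48 hours at 37 degrees C. Cell viability came from CellTiter-Glo luminescence; curves were classified by r2, response magnitude and activity.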
DT40 TDP1 no CPT – qHTS for Inhibitors of human tyrosyl-DNA phosphodiesterase 1 (TDP1): qHTS in cells in absence of CPT; DT40 Tdp1-/- hTDP1 cells, no CPT, ATP luminescence, 48 h; Potency, µM (doses to about 46.2 µM), inactives show at the top dose activity change, negative = growth inhibition, actives largely listed as inhibitors; 15% of 420,000 active; AID 686978, 2013; further: potency means the concentration at half of the fitted maximal effect; nearly all actives have a fitted effect of over 55% in size
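Growth kinetics read by CellTiter-Glo luminescence after ≥48 hr at 37 °C. Cells: DT40 Tdp1-/- stably carrying human TDP1, 400 per well, compound exposure in the absence of CPT (DMSO vehicle).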
DT40 TDP1 CPT – growth inhibition of DT40 Tdp1-/-;hTDP1 cells with camptothecin (screen for TDP1 inhibitors). chicken DT40 Tdp1-/-;hTDP1 cells + 20 nM CPT, ATP luminescence, 48 h. Potency, µM (top dose mostly 46.2 µM), without a hit: at the top dose activity change, negative = growth inhibition, hits mostly inhibitors. 12% of 420,000 active; further: potency means the concentration at half of the fitted maximal effect; nearly all actives have a fitted effect of over 55% in size
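Cell growth measured by CellTiter-Glo luminescence after a minimum 48 h, 37 C compound exposure with 20 nM CPT in Tdp1-knockout DT40 cells stably expressing hTDP1, seeded 400/well; qHTS titration format.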
IL1B secr inh – inhibitors of inflammasome signaling (IL-1 beta secretion) | THP-1 LPS/ATP IL-1B secretion, AlphaLISA, 16 h; active compounds read low | activity change, % at 57.5 µM | 4.7% of 360,000 active | AID 743279; in the data active means activity change below about -50%; inconclusive means mostly about -30% to -49%
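THP-1 cells pretreated 1 hr with compounds (up to 57.5 uM final), then stimulated with LPS (250 ng/mL final) plus ATP (1.25 mM final); secreted IL-1B measured by AlphaLISA after 16 hr, decreased signal indicating inhibition.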
Numbers without * were called inactive; u = inconclusive; x = no result shown; [ ] = remark or other dose. This excerpt belongs to a sample that is enriched for hits. Unless noted, the call rests on the fitted dose curve; in most records, active means well fitted curve in the direction sought with a large enough effect; inconclusive means small, poorly fitted or top-dose-only effect, or another doubt; inactive means no such curve, though single readings can be large; an effect the other way counts as inactive or inconclusive. Unless noted, on the % scale 0 is the no-effect control and ±100 the full control effect.

SMILES | HT1080 IDH1KD tx | 12-LOX inh | HT1080-NT tox | DT40 TDP1 no CPT | DT40 TDP1 CPT | IL1B secr inh
CCOC(=O)C1(CCCc2ccccc2)CCN(C(=O)CCCn2cncn2)CC1 | -17% | 1% | -16% | 26µM* | u | -8
CCCn1nc(C(=O)NCC(C2CC2)N(C)C)c2ccccc2c1=O (stereo not drawn) | x | -5% | x | x | x | x
COc1ccc(-c2oc(=O)c3cc(OC)c(OC)cc3c2C#CCCO)cc1 | -7% | u | -1% | 21µM* | u | 0
CN1CCN(c2ccccc2NC(=O)c2ccc(OCc3ccccc3)cc2)CC1 | 23µM* | u | u | u | 16µM* | -55*
O=C(NCc1ccccc1CN1CCOCC1)c1nn(-c2ccc(F)cc2)c2c1CCC2 | x | -24% | x | x | x | x
FC(F)(F)c1nnc2ccc(N3CCCCC3)nn12 | 6% | 148% | 0% | -23% | 10% | 92
CC(C)N(C(=O)Cn1cnc2c1c(=O)n(C)c(=O)n2C)c1ccccc1 | x | 3% | x | x | x | x
CCOc1ccccc1NC(=S)NCc1ccccc1 | 2% | 22% | u | u | 10µM* | 24
COc1ccc2[nH]c(=O)c(CN(C(=O)c3cccnc3)c3ccc(C)c(C)c3)cc2c1 | -26% | -10% | -20% | u | 12µM* | -14
O=C(NCC1CCCC(CNC(=O)Nc2ccc(Cl)cn2)C1)Nc1ccc(Cl)cn1 (stereo not drawn) | u | -36% | u | u | u | -83*
CC1C(=O)N(Cc2cn(Cc3ccco3)nn2)CCS(=O)(=O)N1Cc1ccc(-c2ccc(F)cc2)cc1 (stereo not drawn) | 11% | u | 7% | u | u | 5
CCCCOC(=O)COc1ccc2c(=O)c(Oc3ccc(CC)cc3)c(C(F)(F)F)oc2c1 | x | -26% | x | x | x | x
COCc1[nH]nc2c1C(c1ccc(OC)c(OC)c1)C(C#N)=C(N)O2 (stereo not drawn) | 7% | 45% | 6% | -15% | 0% | u
CCOc1ccc(OCC)c(Nc2cc(C)nc3nc(C)nn23)c1 | -25% | u | -10% | u | 18µM* | -13
C/C(=N\NC(=O)c1cccs1)c1ccc(Br)cc1 | x | 8% | x | x | x | x
Cc1cc(-c2ccc(N=Nc3ccc4c(S(=O)(=O)O)cc(S(=O)(=O)O)c(N)c4c3O)c(C)c2)ccc1N=Nc1ccc2c(S(=O)(=O)O)cc(S(=O)(=O)O)c(N)c2c1O | x | 159% | x | 12µM* | 7.5µM* | x
Cc1ccc2c(c1)c(=O)c(C(=O)c1ccc3c(c1)OCO3)cn2Cc1ccc(Cl)cc1 | x | -4% | x | 16µM* | u | x
Cc1ccccc1S(=O)(=O)Cc1ccc(C(=O)NCCN2CCCC2)o1 | x | -15% | x | x | x | x
COc1ccc([N+](=O)[O-])cc1NCC(=O)Nc1cccc(S(=O)(=O)N2CCCC2)c1 | -1% | -20% | -7% | 16µM* | u | -10
COc1ccccc1C1c2[nH]c3ccccc3c2CCN1Cc1cnc(C)s1 (stereo not drawn) | 0% | 8% | 0% | 18µM* | u | 6
Cc1ccc(N2C(=O)C(CN3CCOCC3)C2c2ccccc2)cc1 (stereo not drawn) | -3% | 1% | 2% | 15µM* | u | 28
COc1ccc(C(C)=O)cc1CSc1ccccc1C(=O)O | x | -2% | x | x | x | x
Cc1ccc(Cn2c(CNS(=O)(=O)c3ccc(C(C)(C)C)cc3)nc3cccnc32)cc1 | x | -17% | x | u | u | x
O=C(CSc1nc2ccc(NC(=O)c3ccccc3C(=O)O)cc2s1)Nc1ccc(F)c([N+](=O)[O-])c1 | -17% | u | u | -6% | 7% | -61*
COc1ccc(-c2nc(NC(=O)c3ccc(C)cc3)n[nH]2)cc1OC | x | 9% | x | x | x | x
SMILES | HT1080 IDH1KD tx | 12-LOX inh | HT1080-NT tox | DT40 TDP1 no CPT | DT40 TDP1 CPT | IL1B secr inh
COC(=O)[C@@]12CCCN1[C@H](c1ccc(-c3ccccc3)cc1)[C@H]1C(=O)N(C)C(=O)[C@H]12 | 2% | 0% | 0% | u | u | 4
CCOc1ccc(CNCc2cccn2-c2nnc(N3CCN(C)CC3)s2)cc1 | x | 9% | x | x | x | x
CCn1c(O)c(/C=C2\C=Nc3ccccc32)sc1=Nc1ccccc1 | 3% | -21% | 5% | 12µM* | 10µM* | 8
N#Cc1c(N)nc2c3c(sc(=N)c2c1N)NC(=O)CC3c1c(F)cccc1Cl (stereo not drawn) | -13% | -8% | -1% | 6.5µM* | u | 10
COCCN1C(=O)c2ccccc2C(C(=O)NCCCN2CCCC2)C1c1c[nH]c2ccccc12 (stereo not drawn) | 12% | u | 11% | 26µM* | u | 3
CCc1nc(-c2c3n(c(=O)n(Cc4cc(F)ccc4F)c2=O)CCCCC3)no1 | x | 6% | x | x | x | x
O=C(Cc1c(F)cccc1Cl)NCc1cccc(C(=O)Nc2ccccc2)c1 | x | 37% | x | x | x | x
Cc1ccccc1NC(=O)c1ccc(Cl)c(S(=O)(=O)N2CCCCCC2)c1 | x | -24% | x | 16µM* | u | x
CC1CCCCN1C(=O)c1cc2nc(-c3ccccc3)cc(-c3ccccc3)n2n1 (stereo not drawn) | u | -12% | u | 23µM* | 16µM* | -61*
Cc1ccc(C(=O)OC/C(O)=C(\C#N)c2nc3ccccc3[nH]2)cc1S(=O)(=O)N1CCOCC1 | -11% | 4% | -3% | 7.3µM* | 5.8µM* | 0
Cc1ccc(CN2CCCn3nc(C(=O)NCCN(C)C)cc3C2=O)cc1 | x | -23% | x | 0% | -3% | x
O=C(NNc1cc(C(F)(F)F)nc2ccccc12)Nc1cccc(Cl)c1 | 21µM* | u | u | 16µM* | u | -89*
O=C(NC1CCCCC1)C(c1ccccc1)n1c(=O)c(-c2ccco2)nc2ccccc21 (stereo not drawn) | 1% | u | -2% | 21µM* | 18µM* | 0
CC(C)C1C(=O)N(Cc2cn(CCC3OCCCO3)nn2)CCS(=O)(=O)N1Cc1ccc(-c2ccc(Cl)cc2)cc1 (stereo not drawn) | 8% | 2% | 6% | 23µM* | u | 40
COc1ccc(-c2csc3nc(-c4ccc(C)cc4)oc(=O)c23)cc1OC | 14% | 1% | 19% | 10µM* | 9.2µM* | -1
COc1ccc(N(C(=O)CNC(C)=O)C2(C(=O)Nc3c(C)cccc3C)CCCCC2)cc1 | x | 3% | x | x | x | x
O=c1c2cc(Br)ccc2nc(-c2cccc(C(F)(F)F)c2)n1O | u | u | u | 10µM* | 18µM* | 73
C=CCN(CC=C)C(=O)C1CCCN(C2CCN(C3Cc4ccccc4C3)CC2)C1 (stereo not drawn) | x | -4% | x | x | x | x
Cc1ccccc1-c1nc2cc(NC(=O)Cc3ccc(Cl)cc3)ccc2o1 | x | -10% | x | 21µM* | u | x
O=C(N/N=C/c1cc([N+](=O)[O-])cc([N+](=O)[O-])c1O)/C(=C\c1cccs1)NC(=O)c1ccccc1 | 16% | 16µM* | 1% | 5% | -2% | 7
COc1cc(-c2nc(-c3ccc4c(c3)-c3ccccc3S4(=O)=O)c(-c3ccccc3)[nH]2)cc(OC)c1OC | 0% | u | -9% | 7.3µM* | 18µM* | -5
